Data published in PubChem BioAssay.

Biological target: Torsin-1A-interacting protein 1 (Homo sapiens) (UniProt Q5JTV8)
Test: compound microarray binding of lysate hLAP1 – cell lysate, small-molecule microarray, COS7 lysate, 635/667 nm fluorescence, primary screen (AID 1116)
Details: 635 nm fluorescence, higher = more signal

Torsin-1A-interacting protein 1 (Homo sapiens), sequence (Q5JTV8 whole entry, looked up): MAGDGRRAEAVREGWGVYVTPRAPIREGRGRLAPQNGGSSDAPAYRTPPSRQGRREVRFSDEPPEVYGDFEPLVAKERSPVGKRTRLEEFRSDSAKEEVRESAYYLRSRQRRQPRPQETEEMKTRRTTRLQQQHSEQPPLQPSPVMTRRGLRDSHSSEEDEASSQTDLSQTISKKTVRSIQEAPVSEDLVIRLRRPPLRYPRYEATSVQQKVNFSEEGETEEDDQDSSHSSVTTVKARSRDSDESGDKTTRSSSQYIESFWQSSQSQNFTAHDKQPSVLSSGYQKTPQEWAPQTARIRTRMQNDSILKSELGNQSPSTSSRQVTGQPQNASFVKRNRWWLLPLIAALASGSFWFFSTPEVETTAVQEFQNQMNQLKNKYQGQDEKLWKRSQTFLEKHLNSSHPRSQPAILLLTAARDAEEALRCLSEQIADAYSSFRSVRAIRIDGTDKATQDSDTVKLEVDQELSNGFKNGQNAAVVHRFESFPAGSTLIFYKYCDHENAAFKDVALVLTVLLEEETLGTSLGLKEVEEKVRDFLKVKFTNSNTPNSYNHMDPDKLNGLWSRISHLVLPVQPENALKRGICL

Point of comparison: `CC(C)c1ccc(NN2C(C(O)c3cccc(O)c3)C=CC3C(=O)N(c4ccccc4)C(=O)C32)cc1` (centres undefined), composite z-score 1.5. Against it:
- [N-]=[N+]=Nc1ccccc1[C@H]1OC(c2ccc(OCCCO)cc2)=N[C@@]1(CCS(=O)(=O)c1ccccc1)C(=O)O — higher, 2
- CC=CC(O)C1C=CC2C(=O)N(c3ccccc3)C(=O)C2N1Nc1ccc(C(C)C)cc1 (centres undefined) — lower, 0.37
- COc1cccc(C(=O)O[C@H]2CC[C@]3(C)C4=C(CCC3C2(C)C)[C@]2(C)CC[C@H]([C@H](C)CCCC(C)C)[C@@]2(C)CC4)c1 (some centres undefined) — lower, 0.105
- CC(=O)NCCCC[C@@H]1NC(=O)[C@H]2C[C@@H](C(=O)NCCCCCC[N+](C)(C)C)[C@@H](c3cccc(OCCO)c3)N2C1=O — lower, 0.595
- O=C(CS)NCCCCCCNC(=O)[C@H]1C[C@H]2C(=O)N3CCC[C@H]3C(=O)N2[C@H]1c1cccc(OCCO)c1 — lower, 0.557
- C=C(C(=O)CC[C@H](OC(C)=O)c1ccc(OCCO)cc1)C(C)C — lower, 0.949

Biological target: Alpha-bungarotoxin (Bungarus multicinctus) (UniProt P60615)
Sequence (P60615 whole entry, looked up): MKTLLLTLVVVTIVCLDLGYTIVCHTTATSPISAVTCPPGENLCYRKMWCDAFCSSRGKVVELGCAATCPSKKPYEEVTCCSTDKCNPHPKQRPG
Test: compounds binding labelled alpha-BTX control protein – biochemical, small-molecule microarray, Alexa647 label, 635/667 nm fluorescence, artefact control for SMM control protein annotation, profiling panel (AID 1117)
Details: alpha-BTX-A647 binding fluorescence, higher = more signal

Point of comparison: `COc1ccccc1CN1C(=O)c2ccccc2[C@@H](C(=O)NCCN2CCOCC2)[C@@H]1c1ccc(CO)cc1`, composite z-score -0.737. Against it:
- COCCOC(=O)N1C(=O)[C@@]2(c3cc(C#CCC(C(=O)OC)C(=O)OC)ccc31)[C@H](C(=O)N1CCCCCCC1)[C@H]1C(=O)O[C@H](c3ccccc3)[C@H](c3ccccc3)N1[C@@H]2c1ccc(OCCO)cc1 — higher, 3.31
- C=C(CCCC)/C(=C/C[C@H](OC(C)=O)c1ccc(CO)o1)c1cnc2ccccc2c1 — higher, 1.73
- [N-]=[N+]=NCc1ccccc1[C@@H]1OC(c2ccc(OCCCO)cc2)=N[C@]1(Cc1ccccc1)C(=O)N1CCCCC1 — higher, 1.14
- C=CCNC(=O)[C@@H]1[C@H]2C(=O)O[C@H](c3ccccc3)[C@H](c3ccccc3)N2[C@H](c2ccc(OCCO)cc2)[C@@]12C(=O)Nc1ccccc12 — higher, 1.05
- O=C1OCCC=C[C@H]2OC34C=CCN(Cc5ccccc5)C(=O)[C@H]3N(CCCCCO)C(=O)[C@@H]4C12 (some centres undefined) — lower, -1.06
- CN1CCC(CCCO)=CC1c1ccc(CN2CCCC2)cc1 (centres undefined) — higher, 1.34
- COCCOC(=O)N1C(=O)[C@@]2(c3cc(C#CCCO)ccc31)[C@H](c1ccc(O)cc1)N1[C@H](c3ccccc3)[C@H](c3ccccc3)OC(=O)[C@H]1[C@@H]2C(N)=O — higher, 0.755
- C[C@]1(C(=O)NCc2ccccc2)c2ccccc2C(=O)N(Cc2ccc(OC(F)(F)F)cc2)[C@H]1c1ccc(CO)cc1 — higher, -0.141
- COc1ccc([Si](C)(C)[C@@H]2[C@@H](CCn3cc([C@H](O)c4ccccc4)nn3)O[C@]3(C(=O)N(Cc4ccc(N5C(=O)c6cccc7cccc5c67)cc4)c4ccccc43)[C@H]2C)cc1 — higher, 0.152
- [N-]=[N+]=NCc1ccccc1C[C@@]1(C(=O)NCC(O)CO)N=C(c2ccc(OCCCO)cc2)O[C@@H]1c1ccccc1CN=[N+]=[N-] (some centres undefined) — higher, 1.5
- C=CC[C@@H](OC(=O)Nc1ccc(OC)cc1)c1ccc(O)c2ccccc12 — higher, 0.824
- CCOC(=O)C[C@H]1[C@H](OC(=O)c2ccccc2-c2ccccc2)[C@@H](NC(=O)c2ccc3ccccc3c2)c2cc(OCCCO)ccc2N1C(=O)c1ccc2ccccc2n1 — higher, 0.164
- N#Cc1ccc(NN2C(C(O)c3ccc([N+](=O)[O-])cc3)C=CC3C(=O)N(c4ccccc4)C(=O)C32)cc1 (centres undefined) — higher, 0.752
- [N-]=[N+]=NCc1ccccc1[C@@H]1OC(c2ccc(OCCCO)cc2)=N[C@]1(Cc1ccccc1N=[N+]=[N-])C(=O)NCc1ccccc1 — higher, 0.158
- CCOC(=O)C[C@H]1[C@H](OC(=O)c2ccc(-c3ccccc3)cc2)[C@@H](NC(=O)c2ccc3ccccc3c2)c2cc(OCCCO)ccc2N1C(=O)Cc1ccc(OC)cc1 — higher, 0.0773
- CC(C)NC(=O)[C@@H]1c2ccccc2C(=O)N(Cc2ccccc2Cl)[C@H]1c1ccc(CO)cc1 — higher, -0.436
- CCCCC(CC)C(O)C1C=CC2C(=O)N(c3ccccc3)C(=O)C2N1Nc1ccccc1 (centres undefined) — higher, 1.1
- CC(C)C[C@@H]1NC(=O)[C@H]2C[C@@H](C(=O)NCCCCCNC(=O)CS)[C@@H](c3cccc(OCCO)c3)N2C1=O — higher, 0.812
- CCC[C@@H]1C=C(C(=O)O)[C@H](c2ccc(C)cc2)N1S(=O)(=O)c1ccc(C)cc1 — higher, 1.45
- [N-]=[N+]=NCc1ccccc1[C@H]1OC(c2ccc(OCCCO)cc2)=N[C@@]1(CCS(=O)(=O)c1ccccc1)C(=O)N1CCOCC1 — higher, 2.59
- C=CC(COC(C)=O)NS(=O)(=O)c1ccc(Br)cc1 (centres undefined) — higher, 0.601
